Experimental data from PubChem BioAssay.
A number with no mark means an inactive call. Results filed as inconclusive are left out. Active and inactive are the calls of the source. Unless noted, how the calls were made is not given here.

Assays:
[1] = test system: Aerobactin synthetase IucA (Klebsiella pneumoniae); assay: IucA aerobactin synthetase inhibitors, biochemical, Tocris library, absorbance (AID 1345561); conditions: purified IucA enzyme assay, absorbance (OD) read-out; active compounds read low;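 tested at 8 µM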;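 further: 100% = enzyme without compound and 0% = no enzyme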
[2] = target: ATP-dependent translocase ABCB1 (Homo sapiens) (UniProt P08183); assay: MDR1 (ABCB1) efflux transporter inhibition, cell-based (AID 377; in the data active means fluorescence slope change above about 50%); conditions: MDR1-expressing cells, fluorescent substrate accumulation slope; active compounds read high; concentration not given here
[3] = growth inhibition of DIPG glioma cells, dose response, cell-based, SU-DIPG-XIII, MIPE4.0, CellTiter-Glo, qHTS (AID 1347061; cut-off not given, nearly all actives have AC50 up to about 37 µM;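 further: cells exposed to compound for 48 hours before readout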); conditions: SU-DIPG-XIII viability, CellTiter-Glo ATP luminescence
[4] = growth inhibition of DIPG glioma cells, dose response, cell-based, JHH-DIPG-1, MIPE4.0, CellTiter-Glo, qHTS (AID 1347062; cut-off not given, nearly all actives have AC50 up to about 27 µM;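 on AC50: cells exposed to compound for two days before readout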); conditions: JHH-DIPG-1 viability, CellTiter-Glo ATP luminescence
[5] = growth inhibition of DIPG glioma cells, dose response, cell-based, SU-DIPG-IV, MIPE4.0, CellTiter-Glo, qHTS (AID 1347063; cut-off not given, nearly all actives have AC50 up to about 30 µM;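 further: compound exposure lasted 48 hours before the viability readout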); conditions: SU-DIPG-IV viability, CellTiter-Glo ATP luminescence
[6] = growth inhibition of DIPG glioma cells, dose response, cell-based, SU-DIPG-XIII, MIPE5.0, CellTiter-Glo, qHTS (AID 1347064; cut-off not given, nearly all actives have AC50 up to about 23 µM;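 on AC50: cells exposed to compound for 48 hours before the viability read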); conditions: SU-DIPG-XIII viability, CellTiter-Glo ATP luminescence
[7] = viability loss in pontine glioma line – cell-based, SU-DIPG-XXV, MIPE5.0, CellTiter-Glo, qHTS, dose response (AID 1347065; cut-off not given, nearly all actives have AC50 up to about 26 µM;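 further: cells exposed to compound for 48 hours before ATP readout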); conditions: CellTiter-Glo ATP luminescence
[8] = JHH-DIPG-1 glioma cell viability, MIPE5.0 library, CellTiter-Glo luminescence, qHTS (AID 1347067; cut-off not given, nearly all actives have AC50 up to about 26 µM;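 further: cells exposed to compound for 48 hours before readout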); conditions: JHH-DIPG-1 glioma viability, CellTiter-Glo ATP luminescence
[9] = SU-DIPG-XXV glioma cell viability, MIPE5.0 library, qHTS (AID 1347068; cut-off not given, nearly all actives have IC50 up to about 30 µM;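 on IC50: cells exposed to compound for 48 hours before viability readout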)
[10] = phospholipid biosynthesis inhibitors in animal cells, primary screen, cell-based, LOPAC library, screen 4 (AID 1347384); conditions: phospholipid biosynthesis inhibition screen, at 10 µM
[11] = circadian clock period modulators, cell-based, LOPAC library, luminescence reporter (AID 2774); conditions: circadian reporter cells, at 7 µM, actives lie on both sides;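 further: values are relative to mean of DMSO wells on each plate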
[12] = growth inhibition of DIPG glioma cells, dose response, cell-based, SU-DIPG-XVII, MIPE5.0, CellTiter-Glo, qHTS (AID 1347060; cut-off not given, nearly all actives have AC50 up to about 26 µM;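 on AC50: cells exposed to compound for 48 hours before viability readout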); conditions: SU-DIPG-XVII viability, CellTiter-Glo ATP luminescence
[13] = SU-DIPG-VI glioma cell viability, MIPE4.0 library, CellTiter-Glo luminescence, qHTS (AID 1347066; cut-off not given, nearly all actives have AC50 up to about 30 µM;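 further: cells exposed to compound for 48 hours before readout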); conditions: CellTiter-Glo ATP luminescence
[14] = target: Mitogen-activated protein kinase 7 (Homo sapiens) (UniProt Q13164); assay: ERK5 transactivation activators in reporter cells, primary screen, cell-based, HTS (AID 1508626;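 active means luciferase signal above three times the same-plate solvent-only control wells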;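 further: luciferase driven by Gal4-ERK5 fusion binding five Gal4 sites before minimal TATA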); conditions: HeLa Gal4-ERK5 transactivation, 18 h, at 5 µM, active compounds read high
Mitogen-activated protein kinase 7 (Homo sapiens), sequence (Q13164 whole entry, looked up, the tested form may be a part): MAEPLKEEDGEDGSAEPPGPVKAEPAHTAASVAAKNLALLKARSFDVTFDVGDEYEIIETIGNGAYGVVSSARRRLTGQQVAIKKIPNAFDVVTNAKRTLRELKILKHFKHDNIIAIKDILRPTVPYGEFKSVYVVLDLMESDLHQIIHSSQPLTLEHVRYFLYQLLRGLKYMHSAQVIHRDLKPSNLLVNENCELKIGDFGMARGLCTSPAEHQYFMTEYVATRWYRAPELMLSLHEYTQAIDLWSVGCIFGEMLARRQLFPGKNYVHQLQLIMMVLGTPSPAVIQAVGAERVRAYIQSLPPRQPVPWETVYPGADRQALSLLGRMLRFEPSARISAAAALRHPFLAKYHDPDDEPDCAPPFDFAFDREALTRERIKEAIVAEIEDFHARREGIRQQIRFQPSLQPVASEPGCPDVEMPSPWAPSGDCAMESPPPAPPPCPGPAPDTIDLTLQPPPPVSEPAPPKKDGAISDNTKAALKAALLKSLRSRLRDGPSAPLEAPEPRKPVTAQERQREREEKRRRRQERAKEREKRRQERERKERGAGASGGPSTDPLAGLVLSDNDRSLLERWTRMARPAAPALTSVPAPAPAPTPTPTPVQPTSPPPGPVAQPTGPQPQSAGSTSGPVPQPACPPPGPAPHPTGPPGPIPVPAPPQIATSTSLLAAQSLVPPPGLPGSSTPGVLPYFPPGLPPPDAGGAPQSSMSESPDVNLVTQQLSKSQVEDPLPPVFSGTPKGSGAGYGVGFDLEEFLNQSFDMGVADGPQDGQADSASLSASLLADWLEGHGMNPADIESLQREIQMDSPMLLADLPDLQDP

ATP-dependent translocase ABCB1 (Homo sapiens), sequence (P08183 whole entry, looked up): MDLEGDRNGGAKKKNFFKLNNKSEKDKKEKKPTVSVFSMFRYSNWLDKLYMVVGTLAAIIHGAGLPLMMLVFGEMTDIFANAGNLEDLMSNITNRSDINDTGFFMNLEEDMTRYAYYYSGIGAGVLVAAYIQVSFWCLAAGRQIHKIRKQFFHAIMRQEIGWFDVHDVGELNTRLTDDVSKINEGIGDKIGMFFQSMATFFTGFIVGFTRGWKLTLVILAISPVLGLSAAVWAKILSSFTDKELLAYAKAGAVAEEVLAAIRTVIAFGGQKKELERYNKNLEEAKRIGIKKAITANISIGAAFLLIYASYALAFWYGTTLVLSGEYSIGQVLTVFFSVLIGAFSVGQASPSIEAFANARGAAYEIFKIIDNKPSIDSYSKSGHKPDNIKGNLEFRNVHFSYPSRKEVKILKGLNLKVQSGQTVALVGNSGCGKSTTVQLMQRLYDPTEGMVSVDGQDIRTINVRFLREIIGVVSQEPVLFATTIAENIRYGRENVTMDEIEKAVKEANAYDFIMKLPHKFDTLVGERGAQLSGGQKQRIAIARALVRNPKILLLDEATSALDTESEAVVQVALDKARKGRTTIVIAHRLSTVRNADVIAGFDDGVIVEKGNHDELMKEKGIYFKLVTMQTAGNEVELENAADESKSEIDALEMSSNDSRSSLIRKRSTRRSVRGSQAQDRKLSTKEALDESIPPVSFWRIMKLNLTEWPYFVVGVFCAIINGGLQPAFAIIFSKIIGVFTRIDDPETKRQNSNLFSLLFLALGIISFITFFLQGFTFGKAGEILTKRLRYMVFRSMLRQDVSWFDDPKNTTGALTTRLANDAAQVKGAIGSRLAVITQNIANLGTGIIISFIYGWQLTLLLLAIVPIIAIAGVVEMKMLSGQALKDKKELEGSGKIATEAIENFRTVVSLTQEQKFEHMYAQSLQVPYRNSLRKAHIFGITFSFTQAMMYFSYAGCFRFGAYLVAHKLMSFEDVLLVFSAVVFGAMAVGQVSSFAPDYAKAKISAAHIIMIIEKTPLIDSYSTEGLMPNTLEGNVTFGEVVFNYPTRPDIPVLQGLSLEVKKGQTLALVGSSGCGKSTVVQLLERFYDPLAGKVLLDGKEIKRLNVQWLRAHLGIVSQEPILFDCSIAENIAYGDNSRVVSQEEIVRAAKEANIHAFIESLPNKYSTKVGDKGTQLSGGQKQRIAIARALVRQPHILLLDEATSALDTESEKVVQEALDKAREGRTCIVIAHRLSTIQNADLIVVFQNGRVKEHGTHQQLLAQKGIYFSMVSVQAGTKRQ

Compound: CC(C)NCC(O)c1ccc(N)c(C#N)c1 (stereo not drawn)
- remaining activity [1]: 122%

Compound: COc1ccc(CN2CCNCC2)c(OC)c1OC
- fluorescence slope change [2]: 2.5%

Compound: Cc1cccc(C)c1NC(=O)CN1CCCC1=O
- outcome [3]: inactive
- outcome [4]: inactive
- outcome [5]: inactive
- outcome [6]: inactive
- outcome [7]: inactive
- outcome [8]: inactive
- outcome [9]: inactive
- outcome [10]: inactive

Compound: N#CC(C#N)=Cc1ccc(O)c(O)c1
- period change [11]: -0.18 h
- remaining activity [1]: 122%
- outcome [10]: inactive

Compound: COC[C@@H](NC(C)=O)C(=O)NCc1ccccc1
- outcome [12]: inactive
- outcome [4]: inactive
- outcome [6]: inactive
- outcome [7]: inactive
- outcome [13]: inactive
- outcome [8]: inactive
- outcome [9]: inactive

Compound: COc1ccc(C(=O)c2c(C)n(CCN3CCOCC3)c3ccccc23)cc1
- outcome [3]: inactive
- outcome [4]: inactive
- outcome [5]: inactive
- outcome [13]: inactive
- AC50 [8]: 16.6 µM (active)

Compound: CCCCc1ccc(C(=O)O)nc1
- period change [11]: -0.03 h
- outcome [10]: inactive

Compound: O=C(O)c1ccc2[nH]cc(CCCCN3CC=C(c4ccccc4)CC3)c2c1
- remaining activity [1]: 115%

Compound: Clc1cccc(SC2CCNCC2)n1
- remaining activity [1]: 108%

Compound: Cc1ncsc1CCCl
- remaining activity [1]: 110%
- outcome [10]: inactive

Compound: Cc1nnc2n1-c1sc(CCC(=O)N3CCOCC3)cc1C(c1ccccc1Cl)=NC2
- remaining activity [1]: 108%

Compound: c1ccc(C2CC2)c(OCC2=NCCN2)c1
- period change [11]: -0.34 h
- remaining activity [1]: 102%
- outcome [10]: inactive

Compound: Cc1ccc(S(=O)(=O)N[C@@H](CCCCN)C(=O)CCl)cc1
- period change [11]: 0 h
- outcome [10]: inactive

Compound: CC(=O)[C@H]1CC[C@H]2[C@@H]3CC[C@H]4C[C@H](O)CC[C@]4(C)[C@H]3C(=O)C[C@]12C
- period change [11]: -0.1 h
- outcome [10]: inactive

Compound: Fc1ccc(C(OCCN2CCN(CCCc3ccccc3)CC2)c2ccc(F)cc2)cc1
- fluorescence slope change [2]: 119% (active)
- period change [11]: -0.11 h
- remaining activity [1]: 118%
- AC50 [12]: 14.8 µM (active)
- AC50 [3]: 20.9 µM (active)
- AC50 [4]: 14.8 µM (active)
- AC50 [5]: 13.2 µM (active)
- AC50 [7]: 8.33 µM (active)
- AC50 [13]: 16.6 µM (active)
- AC50 [8]: 18.6 µM (active)
- IC50 [9]: 16.6 µM (active)
- outcome [10]: inactive

Compound: FC(F)(F)c1cccc(C2=CCN(CCc3ccc4ccccc4c3)CC2)c1
- remaining activity [1]: 94.1%

Compound: CC(C)(C)OC(=O)c1ncn2c1[C@@H]1CCCN1C(=O)c1c(Br)cccc1-2
- remaining activity [1]: 103%

Compound: CCCN1CCC[C@@H]2Cc3nc(N)ncc3C[C@H]21
- period change [11]: -0.24 h
- outcome [10]: inactive

Compound: CN(C)CCc1ccc(O)cc1
- outcome [3]: inactive
- outcome [4]: inactive
- outcome [5]: inactive
- outcome [13]: inactive

Compound: O=C(CCCN1CCC(n2c(=O)[nH]c3ccccc32)CC1)c1ccc(F)cc1
- fluorescence slope change [2]: 57.5% (active)

Compound: [N-]=[N+]=CC(=O)OC[C@H](N)C(=O)O
- luciferase signal [14]: 40 AU

Compound: Clc1cccc(N2CCNCC2)c1
- period change [11]: 0.065 h

Compound: COc1ccc2c(c1OC)CN1CCc3cc4c(cc3C1C2)OCO4 (stereo not drawn)
- fluorescence slope change [2]: 24.8%
- outcome [3]: inactive
- AC50 [4]: 14.8 µM (active)
- AC50 [5]: 16.6 µM (active)
- outcome [13]: inactive

Compound: C[C@]12CCC(=O)C=C1CC[C@@H]1[C@@H]2CC[C@]2(C)C(=O)CC[C@@H]12
- period change [11]: 0.09 h

Compound: OC(c1ccccc1)(c1ccccc1)C1CCNCC1
- fluorescence slope change [2]: 93.1% (active)

Compound: COP(=S)(OC)Oc1ccc(Sc2ccc(OP(=S)(OC)OC)cc2)cc1
- luciferase signal [14]: 80 AU

Compound: COc1cccc2c1C(=O)c1c(O)c3c(c(O)c1C2=O)C[C@@](O)(C(=O)CO)CC3OC1CC(N2CCOC(OC)C2)C(O)C(C)O1 (stereo partly drawn)
- AC50 [12]: 0.00417 µM (active)
- AC50 [6]: 0.00742 µM (active)
- AC50 [7]: 0.0235 µM (active)
- AC50 [8]: 0.0148 µM (active)
- IC50 [9]: 0.332 µM (active)

Compound: COc1ccc2c(c1OC)C(=O)O[C@H]2[C@@H]1c2cc3c(cc2CCN1C)OCO3
- period change [11]: -0.14 h
- outcome [10]: inactive

Compound: CN(C)C(=S)SSC(=S)N(C)C
- luciferase signal [14]: 64 AU

Compound: CN1C[C@H](CNC(=O)OCc2ccccc2)C[C@@H]2c3cccc4c3c(cn4C)C[C@H]21
- fluorescence slope change [2]: 18.1%
- period change [11]: 0.135 h
- remaining activity [1]: 86.6%
- outcome [10]: inactive
- luciferase signal [14]: 40 AU
